# Laboratory results: PubChem BioAssay (NCI)
# The panel holds about 83,000 compounds, 20% with a hit somewhere; the sample as a whole holds those more often.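 Each cell line was grown in a 96-well plate and treated with one concentration of compound for 48 hours. Values below 10 were considered active.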 A number with no mark means an inactive call. Calls of active or inactive are those of the source.
# System: HL-60(TB) leukemia
# Test: NCI-60 one-dose screen, 48 h (100 = growth as untreated, 0 = no growth, -100 = all killed)
# Settings: 10 µM unless noted
row,SMILES,growth
1,CC1C(=NC(=O)c2cnccn2)C(C)C(c2ccc(Cl)cc2)NC1c1ccncc1 (stereo not drawn),108%
2,Cc1ccc(C)c(NC(=O)c2sc3c(=O)[nH]cnc3c2C)c1,65.4%
3,COc1cccc(NC(=O)Nc2ccc(Nc3ncnc4sc5c(c34)CCN(C(=O)CCl)C5)cc2)c1,90%
4,COc1cc(C2Nc3ccccc3S2)cc(CN2CCOCC2)c1O (stereo not drawn),80.6%
5,Fc1ccc2nc3c(cc2c1)CSc1nnc(-c2ccc[nH]c2=S)n1N3,106%
6,OC(CCN1CCCCC1)(c1ccccc1)c1ccccc1,130%
7,COc1ccc(C2CC(=O)Nc3c2c(C)nn3-c2nc3ccccc3[nH]2)cc1 (stereo not drawn),-17% (active)
8,O=C1NC(=O)C(=Cc2cn(Cc3cn(Cc4ccc(Cl)cc4Cl)nn3)c3ccccc23)C(=O)N1,73.8%
9,Oc1ccccc1C=Nc1ccccc1N=Cc1ccccc1O.[Cu+2],55.8%
10,O=C(CN1N=C(c2ccc(F)cc2)CCC1=O)Nc1nc2ccccc2s1,8.9% (active)
11,COC1C(O)CC(OC2CC(OC3CC(O[C@@H]4C(=O)c5c(cc6cc(OC7CC(OC8CC(O)C(O)C(C)O8)C(O)C(C)O7)c(C)c(O)c6c5O)CC4[C@H](OC)[C@@H](O)C(C)=O)OC(C)C3O)OC(C)C2O)OC1C (stereo partly drawn),14.3%
12,COC(=O)c1c(C)nc(Nc2nc3ccccc3s2)nc1-c1ccc(Cl)cc1Cl,96.3%
13,CN1C(=O)/C(=C/c2ccc(C(=O)Nc3ncc(Cc4cc(Cl)ccc4Cl)s3)cc2)SC1=S,91%
